PubChem BioAssay (NCI)
The panel holds about 83,000 compounds, 20% with a hit somewhere; the sample as a whole holds those more often.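 Single-concentration screen, 48 h exposure, 96-well plates. Endpoint: percent growth. Below 10 = active.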 Values without a mark were called inactive. Activity calls are given as the source filed them.

Columns and labels:
Assay in all cases: NCI-60 one-dose screen, 48 h (100 = growth as untreated, 0 = no growth, -100 = all killed)
Conditions in all cases: 10 µM unless noted
SK-MEL-2 melanoma = tested on: SK-MEL-2 melanoma
EKVX NSCLC = tested on: EKVX NSCLC
SN12C renal = tested on: SN12C renal
UO-31 renal = tested on: UO-31 renal
TK-10 renal = tested on: TK-10 renal
ACHN renal = tested on: ACHN renal
CAKI-1 renal = tested on: CAKI-1 renal
A498 renal = tested on: A498 renal
CCRF-CEM leukemia = tested on: CCRF-CEM leukemia
MOLT-4 leukemia = tested on: MOLT-4 leukemia
SR leukemia = tested on: SR leukemia
RPMI-8226 leukemia = tested on: RPMI-8226 leukemia
OVCAR-5 ovarian = tested on: OVCAR-5 ovarian
OVCAR-4 ovarian = tested on: OVCAR-4 ovarian
SK-OV-3 ovarian = tested on: SK-OV-3 ovarian
IGROV1 ovarian = tested on: IGROV1 ovarian
OVCAR-3 ovarian = tested on: OVCAR-3 ovarian
HS 578T breast = tested on: HS 578T breast
NCI/ADR-RES ovarian = tested on: NCI/ADR-RES ovarian
OVCAR-8 ovarian = tested on: OVCAR-8 ovarian

SMILES | growth (SK-MEL-2 melanoma) [%] | growth (EKVX NSCLC) [%] | growth (SN12C renal) | growth (UO-31 renal) | growth (TK-10 renal) | growth (ACHN renal) | growth (CAKI-1 renal) | growth (A498 renal) | growth (CCRF-CEM leukemia) | growth (MOLT-4 leukemia) | growth (SR leukemia) | growth (RPMI-8226 leukemia) | growth (OVCAR-5 ovarian) [%] | growth (OVCAR-4 ovarian) [%] | growth (SK-OV-3 ovarian) [%] | growth (IGROV1 ovarian) | growth (OVCAR-3 ovarian) | growth (HS 578T breast) | growth (NCI/ADR-RES ovarian) | growth (OVCAR-8 ovarian) [%]
CC(=O)CC[C@H]1C(=O)N[C@@H](C(C)C)C(=O)N[C@@H](Cc2cc(O)cc(F)c2)C(=O)N2CCC[C@H](N2)C(=O)O[C@H](/C(C)=C/C=C/C(=O)OC(C)(C)C)C/C=C/C=C/[C@H](O)[C@H](C)[C@H]1O | 62.3 | 71.3 | 53.7% | 56.2% | 62.6% | 62.6% | 57.4% | 82.3% | 46.3% | 49.5% | 16.7% | 37.1% | 88.6 | 56.6 | 48.8 | 43.8% | 54.2% | 55.9% | 77.7% | –
C=C1C(=O)O[C@H]2[C@H]1CC/C(COC(=O)CSCC(=O)OC/C1=C/CC[C@@]3(C)O[C@H]3[C@H]3OC(=O)C(=C)[C@@H]3CC1)=C\CC[C@@]1(C)O[C@@H]21 | 68 | 57.7 | 22.1% | 3.4% (active) | 9.84% (active) | 2.35% (active) | 76.4% | 81.1% | -7.55% (active) | -3.7% (active) | 0.996% (active) | -2.24% (active) | 87.3 | 46.6 | 97.5 | 7.28% (active) | 3.24% (active) | 59.7% | 86.2% | –
Cc1cc2[nH]c(=O)c3c4ncccc4cn3c2cc1C | 93.8 | 60.9 | 39.3% | 37.1% | 18.1% | 32.2% | -24.7% (active) | 105% | 21.7% | 19.4% | -1.41% (active) | 2.89% (active) | – | – | 87.4 | 24.5% | -21.7% (active) | 101% | 34.3% | 39.6
[O-][n+]1c2ccccc2[n+]([O-])c2c3ccccc3[nH]c21 | 61.9 | 30.8 | 81.3% | 70% | 41% | 87.5% | 48.1% | -38.5% (active) | 82.3% | 98.8% | 95.6% | 57.9% | 21 | 34.4 | 42.8 | 13.8% | -20.6% (active) | 96.3% | 65.4% | –
COc1ccc(-c2nc3sc(-c4ccccc4)cn3n2)cc1 | 59.1 | 62.7 | 62.6% | 61.7% | 106% | 67.5% | 60% | 43.7% | 64.2% | 50.7% | 41.2% | 78.6% | 108 | 62.2 | 67.8 | 47.8% | 58.2% | 59.9% | 34% | –
CC1(C)C2CC1C1(/C=N\Nc3ccccc3)C(C2)C(C#N)(C#N)C1(C#N)C#N (stereo not drawn) | 92.7 | 89 | 90% | 66.6% | 133% | 75.9% | 70.1% | 97.1% | 83.7% | 95.7% | 92.4% | 90.1% | 103 | 82.5 | 97.4 | 64.8% | 84.7% | 93.9% | 87.8% | –
C=C1C(=O)O[C@H]2[C@H]1CC/C(COC(=O)CCSSCCC(=O)OC/C1=C/CC[C@@]3(C)O[C@H]3[C@H]3OC(=O)C(=C)[C@@H]3CC1)=C\CC[C@@]1(C)O[C@@H]21 | 52.4 | 12.6 | -45.8% (active) | -88.1% (active) | -33.8% (active) | -85.2% (active) | 20.3% | 72.9% | -23.6% (active) | -26.8% (active) | -14.1% (active) | -23.5% (active) | 17.7 | 29.9 | 89.9 | -49.6% (active) | -35.8% (active) | 7.57% (active) | 50.5% | –
COc1ccc(CN2c3ccccc3Sc3ccccc32)c(F)c1 | 30.4 | 51 | 47.1% | 43% | 51.1% | 43.4% | 21.5% | -11.6% (active) | 7.16% (active) | 22.6% | 12.2% | 12.2% | 50.2 | 61.6 | 30.4 | 50.3% | -20.4% (active) | 21.6% | 22% | –
Cc1nc(NC(=O)COc2ccc(/C=C3\Cc4ccc(Cl)cc4C3=O)cc2)sc1C | 97.4 | 103 | 103% | -88.5% (active) | 310% | 93.7% | 86.1% | 139% | 100% | 83.1% | 93.2% | 103% | 105 | 113 | 114 | -69.8% (active) | 105% | 139% | 96.3% | –
COc1ccc(CN2c3ccccc3CCc3ccccc32)cc1F | 27.2 | 41.1 | 39.1% | 43.2% | 62.7% | 35.6% | 29.7% | -6.65% (active) | 4.49% (active) | 16.2% | 11.6% | 8.72% (active) | 40.7 | 42 | 38.4 | 51.7% | -41.7% (active) | 30.2% | 11.1% | –
CCc1ccc(Oc2c(-c3ccc(OCCc4cccc(C(F)(F)F)c4)cc3O)n[nH]c2C(F)(F)F)cc1 | 55.4 | 50.1 | 19.9% | 16.1% | 58.4% | 16.6% | 63.3% | 35.9% | 11.6% | 4.53% (active) | 47.3% | 3.94% (active) | 84.3 | 22 | 64.9 | 32.8% | 0.567% (active) | 51.1% | 42% | –
Cc1ccc(C(C)C)cc1C(=O)C[n+]1ccccc1 | 107 | 99.7 | 102% | 87.5% | 103% | 95.6% | 99.6% | 81.5% | 113% | 88.4% | 86.1% | 114% | 91.1 | 101 | 97.7 | 98.6% | 101% | 100% | 107% | –
CC1(C)C2CC1C1(/C=N/NC(N)=S)C(C2)C(C#N)(C#N)C1(C#N)C#N (stereo not drawn) | 90.3 | 93.8 | 87.6% | 51.4% | 116% | 44.8% | 104% | 94.3% | 16% | 11.3% | 4.63% (active) | 30.4% | 126 | 94.3 | 103 | 67.1% | 63.1% | 88.7% | 93.5% | –
O=C(O)CCC(=O)Nc1nnc(-c2ccccc2)s1 | 106 | 95.3 | 104% | 106% | 111% | 109% | 97.8% | 98.9% | 106% | 111% | 95.6% | 99.4% | 107 | 109 | 95.6 | 112% | 101% | 111% | 107% | –
COc1cc(C(=O)c2cnc(-c3c[nH]c4cccc(C)c34)[nH]2)cc(OC)c1OC | 35 | 29.7 | 28.1% | 17% | 43.8% | 26.4% | 6.61% (active) | -12% (active) | 6.39% (active) | 8.85% (active) | 4.87% (active) | 10% | 46.5 | 34.5 | 41.1 | 22.1% | -49% (active) | 21.2% | 3.24% (active) | –
C=C1C(=O)O[C@H]2[C@H]1CC/C(COC(=O)CCC(=O)NCCOCCOCC(=O)Nc1ccc(OC)c(C(N)=O)c1O)=C\CC[C@@]1(C)O[C@@H]21 | 89.7 | 94.4 | 92.7% | 92% | 96% | 87.3% | 81.2% | 101% | 53.7% | 97.1% | 46.8% | 87% | 109 | 110 | 96.7 | 59.2% | 85% | 109% | 103% | –
